8 molecules from PubChem BioAssay (Tox21) can be followed below.

A number with no mark means an inactive call. Inconclusive results are not listed. Activity calls are given as the source filed them. Unless noted, calls come from the whole dose curve; as a rule, active = well fitted curve in the direction sought with a large enough effect in the repeat runs; inconclusive = weak or mixed curves; inactive = no such curve, though single readings can be large; an effect the other way counts as inactive or inconclusive.

Test [1] is described as follows: qHTS assay for small molecules that induce genotoxicity in human embryonic kidney cells expressing luciferase-tagged ATAD5 (AID 651632). Note: nearly all actives have a fitted effect of over 15% in size. The method, boiled down: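 Cells were seeded at 2,000 per well, dosed with compound, and incubated 16 hr at 37C in 5% CO2. Luciferase activity was then quantified after a 30 min room-temperature incubation with Amplite.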
For orientation: qHTS replaces the single test concentration by a dilution series.

Test [2] in a line: qHTS assay for small molecule agonists of the p53 signaling pathway - cell viability (AID 651633; calls by dose curve;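 note: p53RE-bla HCT reporter cells with a stable beta-lactamase p53 reporter; series mostly up to about 83 µM; nearly all actives have a fitted effect of over 30% in size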). The method, boiled down: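 p53RE-bla cells were treated with compound for 16 hours at 37 C. Cytotoxicity was then measured as CellTiter-Glo luminescence after 30 min at room temperature.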
The nature of test [3]: qHTS assay for small molecules that induce genotoxicity in human embryonic kidney cells expressing luciferase-tagged ATAD5 - cell viability (AID 651634; calls by dose curve; note: nearly all actives have a fitted effect of over 25% in size). The method, boiled down: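 Cells (HEK293T, luciferase-tagged ATAD5) are seeded at 2,000 per well, dosed with compound or DMSO vehicle, and incubated 15.5 hr at 37C and 5% CO2. CellTiter-Fluor is added for 30 min before fluorescence is measured.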

Test [4] is described as follows: qHTS assay for small molecule disruptors of the mitochondrial membrane potential - cell viability (AID 720634; calls by dose curve;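 note: human HepG2 liver cancer cells; series mostly up to about 83 µM; nearly all actives have a fitted effect of over 20% in size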). The method, boiled down: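 Cytotoxicity was measured by ATP quantitation in HepG2 wells that had first been treated with compound for 1 hr and stained with m-MPI dye; CellTiter-Glo incubation was 30 min at room temperature.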
Test [5] can be described thus: qHTS assay to test for compound auto fluorescence at 590 nm (red) in HepG2 cells (AID 720674). The method, boiled down: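 Fluorescence at 590 nm emission following 540 nm excitation was recorded from HepG2 wells one hour after compound transfer, with DMSO-only wells as vehicle and Rose Bengal sodium equivalency as the scale.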
Test [6] is described as follows: qHTS assay to test for compound auto fluorescence at 535 nm (green) in HepG2 cells (AID 720675).
Test [7] is described as follows: qHTS assay to test for compound auto fluorescence at 460 nm (blue) in HEK293 cells (AID 720678). The method, boiled down:
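Blue read-out at excitation 405 nm and emission 460 nm follows overnight compound exposure of HEK293 cells at 37C in 5% CO2. Activity is given as auto fluorescence equivalency to triamterene.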

Test [8] can be described thus: qHTS assay to test for compound auto fluorescence at 590 nm (red) in HEK293 cells (AID 720679). The method, boiled down:
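Red channel, Ex/Em 540/590nm; signal expressed as equivalency to Rose Bengal sodium. HEK293, 2,000 cells/well, 10% dialyzed FBS; 23 nL compound pinned after 4-5 hr attachment; overnight 37C/5% CO2 before reading.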

Test [9] can be described thus: qHTS assay to test for compound auto fluorescence at 535 nm (green) in HEK293 cells (AID 720680).
Test [10] is described as follows: qHTS assay to test for compound auto fluorescence at 460 nm (blue) in HEK293 cell free culture (AID 720681). The method, boiled down:
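Compounds were added to cell-free DMEM with 10% FBS and fluorescence read directly. The blue channel used 405 nm excitation and 460 nm emission, with triamterene as the reference fluorophore.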

Test [11] is described as follows: qHTS assay to test for compound auto fluorescence at 535 nm (green) in HEK293 cell free culture (AID 720682). The method, boiled down: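 DMEM + 10% FBS, cell-free; cpd or DMSO pinned in; Ex485/Em535 read; output as fluorescein-equivalent signal.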
Test [12] is described as follows: qHTS assay to test for compound auto fluorescence at 590 nm (red) in HepG2 cell free culture (AID 720684). The method, boiled down: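 Auto fluorescence equivalency versus Rose Bengal sodium, red channel Ex/Em 540/590 nm; compounds in cell-free MEM/10% FBS; DMSO vehicle control.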
The nature of test [13]: qHTS assay to test for compound auto fluorescence at 460 nm (blue) in HepG2 cell free culture (AID 720685). The method, boiled down:
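Cell-free plates of MEM plus 10% FBS received 23 nL compound or DMSO vehicle; blue-channel (405/460 nm) intensity scored against triamterene as reference fluorophore.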

Test [14] can be described thus: qHTS assay to test for compound auto fluorescence at 535 nm (green) in HepG2 cell free culture (AID 720686).
Test [15] is described as follows: qHTS assay to test for compound auto fluorescence at 460 nm (blue) in HepG2 cells (AID 720687). The method, boiled down:
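HepG2 cells in MEM with 10% FBS, attached overnight at 37 C, were exposed to compound or DMSO for 1 hr at 37 C, 5% CO2. Blue fluorescence was read at 405/460 nm, with triamterene as reference fluorophore.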

The target in test [16] is Glucocorticoid receptor (Homo sapiens) (UniProt P04150). The test is described as follows: qHTS assay to identify small molecule agonists of the glucocorticoid receptor (GR) signaling pathway (AID 720691; active = well fitted activation curve with a large enough effect in the signal ratio in the repeat runs, not every such curve was filed as active; the % refers to the signal ratio). The method, boiled down: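 Steps: seed GR-bla HeLa cells, incubate 4 h at 37 C/5% CO2; pin-transfer DMSO-dissolved compounds; incubate 18 h at 37 C; add LiveBLAzer B/G FRET substrate; after 2 h at room temperature, measure fluorescence.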

For test [17] the target is unchanged. Nature of the test: qHTS assay to identify small molecule antagonists of the glucocorticoid receptor (GR) signaling pathway (AID 720692; active = well fitted inhibition curve with a large enough effect in the signal ratio in the repeat runs, not every such curve was filed as active; the % refers to the signal ratio). The method, boiled down:
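Antagonism was scored as loss of dexamethasone-driven (5 nM final) reporter signal in HeLa cells bearing a glucocorticoid response element–beta-lactamase construct, after 18 h compound exposure at 37 C and 2 h FRET substrate loading.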

Test [18] in a line: qHTS assay for small molecule disruptors of the mitochondrial membrane potential (AID 720635). Note: potency is the fitted concentration of half-maximal effect. The method, boiled down:
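HepG2 cells exposed to compound 1 hr at 37C, then Mito-MPS dye 30 min. Ratio read of aggregate (540/590 nm) versus monomer (490/535 nm) fluorescence.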

The nature of test [19]: qHTS assay to test for compound auto fluorescence at 590 nm (red) in HEK293 cell free culture (AID 720683). The method, boiled down: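 Cell-free wells of DMEM with 10% FBS received compound, and intrinsic fluorescence was read at excitation/emission 540/590 nm. Values expressed as equivalence to Rose Bengal sodium.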

Chain of Glucocorticoid receptor (Homo sapiens) (P04150 whole entry, looked up): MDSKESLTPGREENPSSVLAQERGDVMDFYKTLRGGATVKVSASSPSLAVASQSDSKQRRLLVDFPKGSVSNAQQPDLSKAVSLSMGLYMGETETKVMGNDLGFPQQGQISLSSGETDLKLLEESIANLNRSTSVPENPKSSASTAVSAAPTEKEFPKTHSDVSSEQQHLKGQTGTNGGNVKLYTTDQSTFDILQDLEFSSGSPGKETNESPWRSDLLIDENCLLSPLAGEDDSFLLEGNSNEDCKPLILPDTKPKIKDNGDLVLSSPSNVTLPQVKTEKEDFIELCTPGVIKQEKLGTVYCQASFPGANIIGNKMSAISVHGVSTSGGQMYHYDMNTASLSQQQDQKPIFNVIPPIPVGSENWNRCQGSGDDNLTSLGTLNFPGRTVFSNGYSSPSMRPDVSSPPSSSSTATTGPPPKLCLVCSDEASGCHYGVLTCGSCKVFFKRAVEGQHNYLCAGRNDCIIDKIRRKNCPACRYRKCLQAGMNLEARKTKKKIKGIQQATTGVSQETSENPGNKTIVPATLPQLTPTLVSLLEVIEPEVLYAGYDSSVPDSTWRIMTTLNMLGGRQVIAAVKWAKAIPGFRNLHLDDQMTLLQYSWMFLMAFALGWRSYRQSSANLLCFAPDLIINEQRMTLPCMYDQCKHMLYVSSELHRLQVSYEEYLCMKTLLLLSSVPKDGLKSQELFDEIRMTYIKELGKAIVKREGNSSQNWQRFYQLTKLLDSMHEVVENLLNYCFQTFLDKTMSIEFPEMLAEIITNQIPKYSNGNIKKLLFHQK

With `Cc1ccc(C)c(N)c1`, the Potency entry in [1], in test [2], in test [3], in test [4], in [16] and in [17] was “inactive” each time. In addition, the result in test [5], in [6], in [7], in test [8], in test [9] and in test [10] was inactive. Further, the result in test [11], in [12], in test [13], in [14] and in test [15] was inactive.
In the case of `CC1=C2[C@H](/C=C(\C)C(=O)O)CC[C@@H](C)[C@H]2CC1`, the Potency entry in [1], in test [2], in test [3], in test [4] and in test [17] was “inactive” each time. The molecule was classed as inactive in [6], in test [9], in [10], in test [11], in [13] and in [14]. Besides, the outcome in [15] was inactive.
As to `CN1C(=O)CC(c2ccccc2)C1=O` (stereo not drawn), the Potency result in test [1], in test [2], in [4], in [16] and in [17] was “inactive” in each case. Also, the molecule was called inactive in test [5], in test [6], in test [7], in test [9], in test [10] and in test [11]. In addition, the molecule was called inactive in test [12], in test [13], in test [14] and in [15].
For `CC/C=C\CCOC(=O)CCCCC`, the Potency entry in test [1], in [2], in test [3] and in test [18] was “inactive” in each case. Moreover, the result in [5], in test [6], in [7], in test [8], in test [9] and in test [10] was inactive. Besides, the call in [11], in test [19], in test [13], in test [14] and in [15] was inactive.
In the case of `CCCCCCCCCCCCCCCCOP(=O)([O-])OCC[N+](C)(C)C`, the Potency entry in [1], in test [2] and in [3] was “inactive” in each case. The call in test [5], in test [6], in test [8], in test [9], in test [10] and in [11] was inactive. The molecule was classed as inactive in test [19], in [12], in [13], in test [14] and in test [15].
Consider `CC(C)=CCC[C@](C)(O)[C@@H]1CC=C(C)CC1`, for which the Potency entry in [1], in test [2] and in [16] was “inactive” in each case. Moreover, in test [18], the Potency is 30.6 µM (active). In addition, the molecule was called inactive in [5], in test [6], in test [7], in [10], in [11] and in test [12]. The molecule was classed as inactive in test [13], in test [14] and in test [15].
Consider `CC(=O)OC1C2(C)CCC(C2)C1(C)C` (stereo not drawn), for which the Potency result in [1], in test [2], in test [4], in test [18] and in test [16] was “inactive” in each case. For the same molecule, the result in [5], in test [6], in test [7], in test [8], in test [9] and in [10] was inactive. Besides, the molecule was called inactive in test [11], in test [19], in [13], in test [14] and in [15].
In the case of `C=Cc1ccccc1`, the Potency entry in [1], in [3], in test [4] and in test [18] was “inactive” in each case. The molecule was called inactive in test [5], in test [6], in test [7], in test [8], in test [9] and in test [10]. Besides, the outcome in test [11], in test [19], in [12], in [13], in test [14] and in test [15] was inactive.
